# NPC1 prom act – activates the NPC1 promoter; Potency, µM (series often up to 9.22 µM), most hits filed as activators; 320,000 compounds, 2.4% hits; Huh7 NPC1 promoter luciferase reporter, 24 h; also: nearly all actives have a fitted effect of over 60% in size
#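 Huh7 reporter cells (NPC1 promoter driving luciferase) are dosed with compound for 24 h at 37 °C, 5% CO2; luciferase detection reagent is then added and luminescence measured after 10 min at ambient temperature.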
# ELG1 DNA repair – blocks ELG1-dependent DNA repair in HEK293T cells; HEK293T ELG1-luciferase reporter, luminescence, 16 h; DNA damage induced by 5-fluorouridine; Potency, µM (series often up to 46.1 µM), actives largely listed as inhibitors; 330,000 compounds, 2.3% hits; AID 504467; also: nearly all actives have a fitted effect of over 55% in size
#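 Reporter activity after DNA damage by 5-fluorouridine is monitored. Compound-treated cells incubate 16 hr at 37 °C, then ONE-Glo is added for 30 min before luminescence reading.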
# ELG1 genotoxic – genotoxicity induction in ELG1-luciferase HEK293T cells | HEK293T ELG1-luciferase reporter, luminescence, 16 h | 330,000 compounds, 1.3% hits | Potency, µM (series often up to 46 µM), actives largely listed as activators; also: nearly all actives have a fitted effect of over 60% in size
#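 Reporter readout depends on ELG1 protein level, which increases with genetic stress. After 16 hr compound exposure at 37 °C, luciferase activity was quantified using ONE-Glo.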
# FLuc counter – counter-screen for miR-21 project: firefly luciferase inhibitors or activators; Potency, µM (highest dose often 57.5 µM), usual class: inhibitors; AID 588342; 360,000 compounds, 6.9% hits; purified FLuc, Km substrates, luminescence inhibition; also: nearly all actives have a fitted effect of over 55% in size
# Target sequence (P08659 whole entry, looked up): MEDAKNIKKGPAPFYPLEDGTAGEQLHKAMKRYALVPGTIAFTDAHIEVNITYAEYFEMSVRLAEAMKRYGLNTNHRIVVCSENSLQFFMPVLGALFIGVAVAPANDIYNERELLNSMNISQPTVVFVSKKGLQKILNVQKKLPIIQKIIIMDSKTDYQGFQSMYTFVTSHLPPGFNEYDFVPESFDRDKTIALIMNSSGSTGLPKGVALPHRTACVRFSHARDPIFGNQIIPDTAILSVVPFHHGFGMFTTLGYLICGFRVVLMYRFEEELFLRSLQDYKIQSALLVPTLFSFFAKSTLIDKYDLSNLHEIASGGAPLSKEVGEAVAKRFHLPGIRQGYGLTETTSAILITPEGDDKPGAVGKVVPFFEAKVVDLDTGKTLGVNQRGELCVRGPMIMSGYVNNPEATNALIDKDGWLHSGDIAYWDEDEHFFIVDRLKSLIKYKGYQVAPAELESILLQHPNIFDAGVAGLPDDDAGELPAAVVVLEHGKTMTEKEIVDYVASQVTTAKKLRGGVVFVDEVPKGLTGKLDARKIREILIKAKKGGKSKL
#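 Biochemical qHTS of compounds, final roughly 60 µM downward over six points, against 10 nM purified firefly luciferase using Km concentrations of substrates (10 uM D-luciferin, 10 uM ATP) in Tris acetate pH 7.5 buffer; luminescence output.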
# SMN2 splice up – SMN2 splice variant enhancement | HEK293 SMN2-luciferase splicing reporter, luminescence, 30-36 h | Potency, µM (series often up to 46.1 µM), hits mostly activators | 210,000 compounds, 2.8% hits | AID 1458; also: nearly all actives have a fitted effect of over 55% in size
#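 qHTS luciferase splicing reporter: luminescence rises when SMN2 exon 7 is included in transfected HEK293 cells. Compound exposure lasted 30-36 h at 37C, with 4.5 mM final sodium butyrate as control, followed by a ONE-Glo read.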
# Rab9 prom act – activators of Rab9 promoter; Huh7 Rab9 promoter-luciferase reporter, luminescence, 24 h; AID 485297; 320,000 compounds, 2.8% hits; Potency, µM (top dose mostly 9.22 µM), most hits filed as activators; also: nearly all actives have a fitted effect of over 60% in size
#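 Rab9 promoter-driven luciferase in stably transfected Huh7 cells; 1500 cells/well rested 2 h, exposed to compound in DMSO for 24 h at 37 °C, 5% CO2. Luminescence read 10 min after adding luciferase reagent at ambient temperature.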
# Numbers stand for hits; – = inactive; ? = inconclusive; · = not tested or not shown; [ ] = another dose, or the depositor's remark. An excerpt weighted towards active compounds, which were near 9.3% of everything screened. Calls follow the shape of the dose curve; as a rule, active = well fitted curve in the direction sought with a large enough effect; inconclusive = small, poorly fitted or top-dose-only effect, or another doubt; inactive = no such curve, though single readings can be large; an effect the other way counts as inactive or inconclusive.
SMILES,NPC1 prom act,ELG1 DNA repair,ELG1 genotoxic,FLuc counter,SMN2 splice up,Rab9 prom act
CC(=O)c1ccc(N2CCN(C(=O)/C=C/c3ccc(S(=O)(=O)N4CCOCC4)cc3)CC2)cc1,–,?,–,–,–,–
COc1ccc(C(=O)N[C@H](C(=O)Nc2nc3c(s2)CCCC3)C(C)C)cc1,–,–,–,15.1µM,?,–
N#CC/C(N)=N/NC(=O)CCCNc1ncc(C(F)(F)F)cc1Cl,–,–,–,–,15.8µM,?
Cc1ccc(CNS(=O)(=O)c2c(C)[nH]c(C)c2C(=O)N2CCCCC2)o1,–,–,–[9.26 µM],–,·,–
Cc1ccc2c(c1)C(=O)[C@]1(O)CCN(c3ccccc3)C1=N2,·,·,·,·,–,·
COc1ccc(-c2cc(C(=O)c3c(N)n(C)c(=O)n(C)c3=O)c3ccccc3n2)cc1OC,–,?,?,9.53µM,·,–
COCC(C)N=C1NN=C(c2cc(C)n(Cc3ccccc3Cl)c2C)CS1 (configuration not stated),?,?,?,7.6µM,–,?
N#CC(=C1N=c2ccccc2=N1)c1c(O)[nH]c2ccccc12,–,?,–,?,–,–
C=CCOc1ccc(C(=O)NC2CCCCC2)cc1,?,?,?,12µM,·,?
CC(C)c1ccc(O)c(NC(=O)c2ncn[nH]2)c1,–,–,–,?,–,–
O=C(NCC1CCCO1)c1cc(-c2ccncc2)nc2ccccc12 (configuration not stated),–,–,–,–,·,–
Cc1cc(C)n(CC(O)Cn2ccc3ccccc32)n1 (configuration not stated),–,?,–,–,–,–
COc1ccc(-n2ncc3c(NCc4cccnc4)ncnc32)cc1,1.3µM,?,?,6.7µM,·,1µM
Cn1cccc1/C=N/NC(=O)Cc1ccccc1,–,–,–,–,·,–
N#C/C(=C/c1cccs1)c1nc2ccccc2[nH]1,?,?,?,?,?,2.82µM
OCCN1CCN(c2ncnc3scc(-c4ccc(F)cc4)c23)CC1,–,?,–,–,·,–
Cc1cc(C)nc(-n2nc(C)cc2NC(=O)CN2CCc3ccccc3C2)n1,–,3.7µM,–,–,–,–
Nc1ccccc1SCc1csc(-c2ccc(Cl)cc2)n1,?,?,–,13µM,–[9.22 µM],?
COc1cc(SC)ccc1C(=O)Nc1nc2ccccc2[nH]1,–,?,–,0.014µM,·,–
Cn1c(=O)n(C)c2cc(NC(=O)c3cc4ccccc4o3)ccc21,–,?,16µM,?,·,–
CCOc1ccc(C(=O)N2CCN(Cc3cc(=O)n4nc(-c5cccc(OC)c5)sc4n3)CC2)cc1,·,·,·,–,·,·
CC(C)c1ccc(-n2nc3ccc(N)cc3n2)cc1,0.89µM,?,?,0.15µM,·,0.45µM
CCOc1cc(CNCc2ccccc2)ccc1OCc1ccc(Cl)cc1,–,?,–,–,·,–[1.84 µM]
COc1cc(C)ccc1OCc1cc(C(=O)N2CCN(C3CCCCC3)CC2)no1,?,?,?,17µM,·,?
CCC(=O)Oc1ccc(C(=O)Nc2cccc(C(=O)NC(C)(C)C)c2)cc1,–,–,–,10.7µM,–,–
SMILES,NPC1 prom act,ELG1 DNA repair,ELG1 genotoxic,FLuc counter,SMN2 splice up,Rab9 prom act
CN(CC(=O)N1CCCCCC1)S(=O)(=O)c1ccccc1,3.2µM,?,?,?,·,?
CNC(=S)N/N=C/c1ccc(-c2ccc(C(=O)O)cc2)o1,?,?,?,17µM,·,–
COc1ccc(-c2cn3c(C)c(C(=O)N4CCN(c5ccc(F)cc5)CC4)sc3n2)cc1,–,–,–,?,–,–
N#C/C(=C/c1ccc(N2CCCCCC2)o1)c1ccc(Cl)cc1,–,?,?,9.5µM,–,4µM
Cc1ccccc1C(=O)NC(=S)NCCc1ccccc1,–,–,–,–,–,–
COc1ccc(/C=C/C(=O)c2cc(F)ccc2OC(=O)c2ccccc2OC)cc1OC,–,?,–,–,–,–
COc1ccc(C(=O)Cn2c(N3CCOCC3)nc3c2c(=O)n(C)c(=O)n3C)cc1,–,–,–,–,–,–
COC(=O)Cn1c(SCc2ccccc2)nc2ccccc21,–,?,?,15.1µM,–,–
COC(=O)c1sccc1NC(=O)/C=C/c1ccc(Cl)cc1Cl,?,?,?,?,11µM,?
O=C(Nc1cc2c(cc1C(=O)c1ccccc1Cl)OCCO2)c1ccc(Br)cc1,·,·,·,–,–,·

# High-throughput results as filed in PubChem BioAssay.
